Test results: PubChem BioAssay (NCATS)
Results filed as inconclusive are left out. Calls of active or inactive are those of the source. Unless noted, the call rests on the fitted dose curve; in most records, active means well fitted curve in the direction sought with a large enough effect; inconclusive means small, poorly fitted or top-dose-only effect, or another doubt; inactive means no such curve, though single readings can be large; an effect the other way counts as inactive or inconclusive.

Legend:
[1] = target: Cytochrome P450 1A2 (Homo sapiens) (UniProt P05177); test: p450-cyp1a2 (AID 410; calls by dose curve)
In short: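 O-Demethylation of luciferin 6' methyl ether by human CYP1A2 is monitored as luciferase luminescence. Substrate sits at Km (100uM); enzyme is 20nM. Values are scaled to 57 uM furafylline as maximal inhibition.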

[2] = target: Mitogen-activated protein kinase 10 (Mus musculus) (UniProt Q61831); test: JNK3 AlphaScreen Assay (AID 530; active means well fitted curve in either direction with a large enough effect, not every such curve was filed as active;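 further: kinase came from lysate of stimulated human HepG2 cells; signal reports phosphorylation of biotinylated GST-cJun 1-79 at Ser73 with 10 µM ATP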)
In short: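 Activity was read by AlphaScreen after JNK3-containing HepG2 lysate (cytokine pre-activated) phosphorylated biotinylated GST-cJun with 10 uM ATP at room temperature. Phospho-Ser73 cJun antibody with Protein-A acceptor beads provided detection.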

[3] = target: 3',5'-cyclic-AMP phosphodiesterase 4B (Homo sapiens) (UniProt Q07343); test: qHTS Assay for Inhibitors of PDE-IV (AID 607; active means well fitted activation curve with a large enough effect in the main read-out, with a control signal flat, not every such curve was filed as active)
In short: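 HEK293 ACTOne cells with CNG channel (1000/well), endogenous PDE4; membrane potential dye, compounds up to 22.9 uM final. Fluorescence Ex 535/Em 590; RO 20-1724 (100 uM final) as reference.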

[4] = target: alpha-glucosidase (Oryza sativa, rice) (UniProt Q653V4); test: Counterscreen for Glucocerebrosidase Inhibitors: qHTS Assay for Rice alpha-Glucosidase at pH 5.0 (AID 997)
In short: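 Endpoint fluorogenic assay at pH 5.0: compounds (0.7 nM to 77 uM) titrated against 4 nM rice enzyme and 400 uM 4-MU-alpha-glucoside for 20 min at room temperature; NaOH/glycine stop, read ex 365/em 440 nm, Hill-fitted AC50.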

[5] = S16 Schwann cell PMP22 intronic element beta-lactamase assay (AID 624044; calls by dose curve; further: nearly all actives have a fitted effect of over 15% in size); conditions: S16 rat Schwann cells, PMP22 element beta-lactamase FRET, 24 h; ratio activity, negative = inhibition: at 38.3 µM (top of the series)
In short: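 Beta-lactamase reporter under a PMP22 intronic regulatory element in stable S16 rat Schwann cells; 24 h compound exposure. 460 nm blue signal normalized between DMSO (0%) and potassium clavulanate, with 535 nm FRET tracking viability; curves classed by r2 and response.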

3D7 = test: qHTS profiling for inhibitors of Plasmodium falciparum proliferation (AID 504749); further: nearly all actives have a fitted effect of over 60% in size; further: potency means the concentration at half of the fitted maximal effect; conditions: P. falciparum in erythrocytes, SYBR Green DNA, 72 h; series mostly up to 28.7 µM
In short: (§1)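 Each compound contacts P. falciparum-infected red blood cells for 72 h at 37 C; lysis buffer (Tris, EDTA, saponin, Triton X, SYBR Green I) is added and fluorescence measured next morning; values normalized to controls.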

7G8 = test: as above; conditions: P. falciparum in erythrocytes, SYBR Green DNA, 72 h; series mostly up to 28.7 µM
In short: as §1

AA1029 = test: as above; conditions: P. falciparum in erythrocytes, SYBR Green DNA, 72 h; series mostly up to 28.7 µM
In short: as §1

AS120 = test: as above; conditions: P. falciparum in erythrocytes, SYBR Green DNA, 72 h; series mostly up to 28.7 µM
In short: as §1

ATS189 = test: as above; conditions: P. falciparum in erythrocytes, SYBR Green DNA, 72 h; series mostly up to 28.7 µM
In short: as §1

ATS95 = test: as above; conditions: P. falciparum in erythrocytes, SYBR Green DNA, 72 h; series mostly up to 28.7 µM
In short: as §1

C2A = test: as above; conditions: P. falciparum in erythrocytes, SYBR Green DNA, 72 h; series mostly up to 28.7 µM
In short: as §1

CP185 = test: as above; conditions: P. falciparum in erythrocytes, SYBR Green DNA, 72 h; series mostly up to 28.7 µM
In short: as §1

CP191 = test: as above; conditions: P. falciparum in erythrocytes, SYBR Green DNA, 72 h; series mostly up to 28.7 µM
In short: as §1

CP192 = test: as above; conditions: P. falciparum in erythrocytes, SYBR Green DNA, 72 h; series mostly up to 28.7 µM
In short: as §1

CP194 = test: as above; conditions: P. falciparum in erythrocytes, SYBR Green DNA, 72 h; series mostly up to 28.7 µM
In short: as §1

CP201 = test: as above; conditions: P. falciparum in erythrocytes, SYBR Green DNA, 72 h; series mostly up to 28.7 µM
In short: as §1

CP203 = test: as above; conditions: P. falciparum in erythrocytes, SYBR Green DNA, 72 h; series mostly up to 28.7 µM
In short: as §1

CP211 = test: as above; conditions: P. falciparum in erythrocytes, SYBR Green DNA, 72 h; series mostly up to 28.7 µM
In short: as §1

CP215 = test: as above; conditions: P. falciparum in erythrocytes, SYBR Green DNA, 72 h; series mostly up to 28.7 µM
In short: as §1

CP217 = test: as above; conditions: P. falciparum in erythrocytes, SYBR Green DNA, 72 h; series mostly up to 28.7 µM
In short: as §1

CP237 = test: as above; conditions: P. falciparum in erythrocytes, SYBR Green DNA, 72 h; series mostly up to 28.7 µM
In short: as §1

CP238 = test: as above; conditions: P. falciparum in erythrocytes, SYBR Green DNA, 72 h; series mostly up to 28.7 µM
In short: as §1

CP247 = test: as above; conditions: P. falciparum in erythrocytes, SYBR Green DNA, 72 h; series mostly up to 28.7 µM
In short: as §1

CP250 = test: as above; conditions: P. falciparum in erythrocytes, SYBR Green DNA, 72 h; series mostly up to 28.7 µM
In short: as §1

CP252 = test: as above; conditions: P. falciparum in erythrocytes, SYBR Green DNA, 72 h; series mostly up to 28.7 µM
In short: as §1

CP256 = test: as above; conditions: P. falciparum in erythrocytes, SYBR Green DNA, 72 h; series mostly up to 28.7 µM
In short: as §1

CP260 = test: as above; conditions: P. falciparum in erythrocytes, SYBR Green DNA, 72 h; series mostly up to 28.7 µM
In short: as §1

CP262 = test: as above; conditions: P. falciparum in erythrocytes, SYBR Green DNA, 72 h; series mostly up to 28.7 µM
In short: as §1

CP265 = test: as above; conditions: P. falciparum in erythrocytes, SYBR Green DNA, 72 h; series mostly up to 28.7 µM
In short: as §1

CP266 = test: as above; conditions: P. falciparum in erythrocytes, SYBR Green DNA, 72 h; series mostly up to 28.7 µM
In short: as §1

CP268 = test: as above; conditions: P. falciparum in erythrocytes, SYBR Green DNA, 72 h; series mostly up to 28.7 µM
In short: as §1

CP269 = test: as above; conditions: P. falciparum in erythrocytes, SYBR Green DNA, 72 h; series mostly up to 28.7 µM
In short: as §1

CP286 = test: as above; conditions: P. falciparum in erythrocytes, SYBR Green DNA, 72 h; series mostly up to 28.7 µM
In short: as §1

CP291 = test: as above; conditions: P. falciparum in erythrocytes, SYBR Green DNA, 72 h; series mostly up to 28.7 µM
In short: as §1

CP297 = test: as above; conditions: P. falciparum in erythrocytes, SYBR Green DNA, 72 h; series mostly up to 28.7 µM
In short: as §1

CP305 = test: as above; conditions: P. falciparum in erythrocytes, SYBR Green DNA, 72 h; series mostly up to 28.7 µM
In short: as §1

CP325 = test: as above; conditions: P. falciparum in erythrocytes, SYBR Green DNA, 72 h; series mostly up to 28.7 µM
In short: as §1

CP329 = test: as above; conditions: P. falciparum in erythrocytes, SYBR Green DNA, 72 h; series mostly up to 28.7 µM
In short: as §1

CP335 = test: as above; conditions: P. falciparum in erythrocytes, SYBR Green DNA, 72 h; series mostly up to 28.7 µM
In short: as §1

DFO2036 = test: as above; conditions: P. falciparum in erythrocytes, SYBR Green DNA, 72 h; series mostly up to 28.7 µM
In short: as §1

DIV14 = test: as above; conditions: P. falciparum in erythrocytes, SYBR Green DNA, 72 h; series mostly up to 28.7 µM
In short: as §1

DIV17 = test: as above; conditions: P. falciparum in erythrocytes, SYBR Green DNA, 72 h; series mostly up to 28.7 µM
In short: as §1

DIV30 = test: as above; conditions: P. falciparum in erythrocytes, SYBR Green DNA, 72 h; series mostly up to 28.7 µM
In short: as §1

Dd2 = test: as above; conditions: P. falciparum in erythrocytes, SYBR Green DNA, 72 h; series mostly up to 28.7 µM
In short: as §1

ECU = test: as above; conditions: P. falciparum in erythrocytes, SYBR Green DNA, 72 h; series mostly up to 28.7 µM
In short: as §1

HB3 = test: as above; conditions: P. falciparum in erythrocytes, SYBR Green DNA, 72 h; series mostly up to 28.7 µM
In short: as §1

ICS = test: as above; conditions: P. falciparum in erythrocytes, SYBR Green DNA, 72 h; series mostly up to 28.7 µM
In short: as §1

N140 = test: as above; conditions: P. falciparum in erythrocytes, SYBR Green DNA, 72 h; series mostly up to 28.7 µM
In short: as §1

P93_24 = test: as above; conditions: P. falciparum in erythrocytes, SYBR Green DNA, 72 h; series mostly up to 28.7 µM
In short: as §1

P94_40 = test: as above; conditions: P. falciparum in erythrocytes, SYBR Green DNA, 72 h; series mostly up to 28.7 µM
In short: as §1

PAD = test: as above; conditions: P. falciparum in erythrocytes, SYBR Green DNA, 72 h; series mostly up to 28.7 µM
In short: as §1

PC15 = test: as above; conditions: P. falciparum in erythrocytes, SYBR Green DNA, 72 h; series mostly up to 28.7 µM
In short: as §1

PC26 = test: as above; conditions: P. falciparum in erythrocytes, SYBR Green DNA, 72 h; series mostly up to 28.7 µM
In short: as §1

SC27B = test: as above; conditions: P. falciparum in erythrocytes, SYBR Green DNA, 72 h; series mostly up to 28.7 µM
In short: as §1

TAB109 = test: as above; conditions: P. falciparum in erythrocytes, SYBR Green DNA, 72 h; series mostly up to 28.7 µM
In short: as §1

TAB113 = test: as above; conditions: P. falciparum in erythrocytes, SYBR Green DNA, 72 h; series mostly up to 28.7 µM
In short: as §1

TAB165 = test: as above; conditions: P. falciparum in erythrocytes, SYBR Green DNA, 72 h; series mostly up to 28.7 µM
In short: as §1

W2 = test: as above; conditions: P. falciparum in erythrocytes, SYBR Green DNA, 72 h; series mostly up to 28.7 µM
In short: as §1

Measured: Potency

Chain of 3',5'-cyclic-AMP phosphodiesterase 4B (Homo sapiens) (Q07343 whole entry, looked up): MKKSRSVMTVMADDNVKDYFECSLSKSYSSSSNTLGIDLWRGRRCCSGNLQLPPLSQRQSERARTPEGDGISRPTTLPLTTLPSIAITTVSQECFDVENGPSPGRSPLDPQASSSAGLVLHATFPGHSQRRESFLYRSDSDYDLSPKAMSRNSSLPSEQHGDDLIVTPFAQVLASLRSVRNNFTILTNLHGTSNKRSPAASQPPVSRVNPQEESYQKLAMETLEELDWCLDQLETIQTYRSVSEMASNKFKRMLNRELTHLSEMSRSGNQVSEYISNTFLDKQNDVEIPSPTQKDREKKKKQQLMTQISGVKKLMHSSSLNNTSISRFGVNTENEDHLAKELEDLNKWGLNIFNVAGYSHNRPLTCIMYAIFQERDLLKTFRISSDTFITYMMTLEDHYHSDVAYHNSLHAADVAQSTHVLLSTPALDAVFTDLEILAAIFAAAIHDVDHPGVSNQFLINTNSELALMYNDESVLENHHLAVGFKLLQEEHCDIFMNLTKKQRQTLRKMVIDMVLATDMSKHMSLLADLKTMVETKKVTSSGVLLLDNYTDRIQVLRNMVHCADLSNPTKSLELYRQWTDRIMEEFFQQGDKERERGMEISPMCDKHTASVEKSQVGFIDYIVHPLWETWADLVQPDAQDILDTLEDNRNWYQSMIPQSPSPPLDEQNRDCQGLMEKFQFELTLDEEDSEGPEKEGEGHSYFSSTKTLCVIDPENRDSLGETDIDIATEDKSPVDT
Chain of Cytochrome P450 1A2 (Homo sapiens) (P05177 whole entry, looked up): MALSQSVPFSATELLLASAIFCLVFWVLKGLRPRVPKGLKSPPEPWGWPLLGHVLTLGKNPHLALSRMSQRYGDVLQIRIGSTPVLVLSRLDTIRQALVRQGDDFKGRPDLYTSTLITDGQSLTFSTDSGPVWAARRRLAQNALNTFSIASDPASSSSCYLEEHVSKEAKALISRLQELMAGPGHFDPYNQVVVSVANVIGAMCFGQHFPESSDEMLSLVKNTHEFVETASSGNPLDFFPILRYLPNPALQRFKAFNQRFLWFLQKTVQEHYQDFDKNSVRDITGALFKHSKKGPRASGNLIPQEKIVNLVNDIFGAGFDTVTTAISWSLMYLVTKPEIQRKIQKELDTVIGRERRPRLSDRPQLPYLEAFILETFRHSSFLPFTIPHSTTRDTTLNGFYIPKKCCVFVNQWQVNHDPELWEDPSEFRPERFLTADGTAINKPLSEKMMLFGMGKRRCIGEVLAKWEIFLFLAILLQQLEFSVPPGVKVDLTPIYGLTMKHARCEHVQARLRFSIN

C/C=C\C[C@H](C)[C@H](O)[C@H]1C(=O)N[C@@H](CC)C(=O)N(C)CC(=O)N(C)[C@@H](CC(C)C)C(=O)N[C@@H](C(C)C)C(=O)N(C)[C@@H](CC(C)C)C(=O)N[C@@H](C)C(=O)N[C@@H](C)C(=O)N(C)[C@@H](CC(C)C)C(=O)N(C)[C@@H](CC(C)C)C(=O)N(C)[C@@H](C(C)C)C(=O)N1C
active: 3D7 3.98 µM | 7G8 8.91 µM | AA1029 2.82 µM | AS120 3.98 µM | ATS95 3.55 µM | C2A 3.55 µM | CP185 3.55 µM | CP191 3.16 µM | CP192 6.75 µM | CP194 8.49 µM | CP201 6.75 µM | CP203 13.5 µM | CP211 6.75 µM | CP215 7.57 µM | CP217 3.16 µM | CP237 4.47 µM | CP238 3.55 µM | CP247 3.55 µM | CP250 3.55 µM | CP252 3.55 µM | CP256 3.16 µM | CP260 2.82 µM | CP262 3.79 µM | CP265 3.55 µM | CP266 10.7 µM | CP268 15.1 µM | CP269 6.01 µM | CP286 7.08 µM | CP291 10.7 µM | CP297 4.78 µM | CP305 6.01 µM | CP325 7.57 µM | CP329 6.01 µM | CP335 4.26 µM | DFO2036 2.51 µM | DIV14 6.75 µM | DIV17 8.49 µM | DIV30 13.5 µM | Dd2 5.01 µM | ECU 2.24 µM | HB3 7.08 µM | ICS 3.98 µM | N140 2.82 µM | P93_24 5.01 µM | P94_40 5.01 µM | PAD 3.55 µM | PC15 11.2 µM | PC26 6.75 µM | SC27B 2.82 µM | TAB109 3.55 µM | TAB113 3.55 µM | TAB165 4.47 µM | W2 1.9 µM
inactive: [1] | [2] | [3] | [4] | [5] | ATS189
